From PubChem BioAssay (NCATS)
Records with an inconclusive call do not appear. Calls of active or inactive are those of the source. Calls come from the whole dose curve; as a rule, active = well fitted curve in the direction sought with a large enough effect; inconclusive = small, poorly fitted or top-dose-only effect, or another doubt; inactive = no such curve, though single readings can be large; an effect the other way counts as inactive or inconclusive.

Tests used:
[1] = Cellular Toxicity (caspase-3) N2a (AID 665);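 note: compound exposure lasted 16 h at 37 °C before readout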
Outline: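 Concentration-response qHTS: compound-induced caspase-3/7 luminescence in N2a cells (16 h, 37 °C), relative to DMSO and 10 uM staurosporine controls; AC50 obtained using the standard Hill equation.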

[2] = Cellular Toxicity (caspase-3) NIH 3T3 (AID 666);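 note: caspase signal read after 16 h compound exposure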
Outline: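 Activity: caspase-3/7 induction, NIH 3T3 cells, 16 hr treatment at 37°C, luminescent Caspase-Glo detection; AC50 via Hill equation.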

[3] = Cellular Toxicity (caspase-3) Renal Proximal Tubule (AID 667); settings: Potency: caspase-3 activation;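 note: cells exposed to compound for 16 hours at 37 °C before detection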
Outline: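 AC50 derived by standard Hill fit of concentration-response data, normalized between DMSO basal and 10 uM staurosporine as 100% stimulation. Cells: primary rat kidney proximal tubule, 16 h treatment at 37 °C.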

[4] = biological target: Cytochrome P450 3A4 (Homo sapiens) (UniProt P08684); experiment: qHTS Assay for Inhibitors and Substrates of Cytochrome P450 3A4 (AID 884); note: series mostly up to about 57 µM; nearly all actives have a fitted effect of over 50% in size
Chain of Cytochrome P450 3A4 (Homo sapiens) (P08684 whole entry, looked up): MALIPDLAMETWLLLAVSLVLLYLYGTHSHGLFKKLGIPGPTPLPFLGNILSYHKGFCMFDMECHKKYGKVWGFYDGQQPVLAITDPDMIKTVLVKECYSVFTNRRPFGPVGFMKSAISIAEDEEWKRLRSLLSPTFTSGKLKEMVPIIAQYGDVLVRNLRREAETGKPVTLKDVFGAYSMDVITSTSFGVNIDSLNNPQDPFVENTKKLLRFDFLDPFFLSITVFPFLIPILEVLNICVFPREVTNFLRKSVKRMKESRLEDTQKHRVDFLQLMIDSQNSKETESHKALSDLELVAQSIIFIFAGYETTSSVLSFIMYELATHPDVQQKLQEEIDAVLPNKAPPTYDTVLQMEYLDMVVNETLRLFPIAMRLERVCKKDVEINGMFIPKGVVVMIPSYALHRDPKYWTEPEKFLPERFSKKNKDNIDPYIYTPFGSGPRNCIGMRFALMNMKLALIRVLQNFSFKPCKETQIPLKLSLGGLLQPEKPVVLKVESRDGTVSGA
Outline: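 Luminescent readout of luciferin produced by CYP3A4 (20 nM) dealkylation of Luciferin-PPXE, 25 uM (its KM). NADPH-driven reaction ran 60 min at RT after 10 min compound preincubation; data scaled to 57 uM ketoconazole as 100% inhibition.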

[5] = Cell Viability - LYMP2-001 (AID 921);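 note: series mostly up to about 92 µM; cells exposed to compound for 24 h at 37 °C; nearly all actives have a fitted effect of over 70% in size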
Outline: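 Steps: seed 2500 lymphoblastoid cells/well; 5 hr, 37 C; add compound; 24 hr, 37 C; CellTiter-Glo reagent, 30 min room temperature; read luminescence. Concentration-response modeled by Hill equation for AC50.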

[6] = MultiTox-Fluor Cytotoxicity Assay - LYMP1-001 - Dead Cells (AID 946)
Outline: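 AC50 from Hill fit of concentration-response; data normalized to DMSO (basal) and 15 uM tetraoctylammonium bromide (100%). LYMP1-001 lymphoblastoid cells, 2500/well, 16 hr compound at 37 C; dead-cell protease fluorescence, Ex/Em 485/520.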

[7] = MultiTox-Fluor Cytotoxicity Assay - LYMP1-001 - Live Cells (AID 947)
[8] = Cell Viability - LYMP1-002 - Assay at 16 hr (AID 948)
Outline: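 Seed 2500 LYMP1-002 cells per well in complete medium and hold 5 hr at 37 C. Add compound across a concentration series and incubate 16 hr at 37 C. Add CellTiter-Glo, wait 30 min at room temperature, read luminescence.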

[9] = MultiTox-Fluor Cytotoxicity Assay - LYMP1-002 - Live Cells (AID 955);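 note: cells exposed to compound for 16 hours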
Outline: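 In this qHTS viability format, lymphoblastoid cells (LYMP1-002, human) received compound for 16 hr at 37 C. Fluorogenic GF-AFC cleavage by viable cells was detected at 405/510 nm after 1 h at room temperature.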

[10] = MultiTox-Fluor Cytotoxicity Assay - LYMP1-002 - Dead Cells (AID 960); note: nearly all actives have a fitted effect of over 60% in size
Outline: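 Concentration-dependent increases in membrane-leaked protease activity are quantified in LYMP1-002 cells after 16 hr treatment; values are normalized against DMSO and tetraoctylammonium bromide (15 uM) controls and AC50 derived by Hill modeling.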

[11] = MultiTox-Fluor Cytotoxicity Assay - LYMP1-003 - Dead Cells (AID 961); note: nearly all actives have a fitted effect of over 70% in size
Outline: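 Human lymphoblastoid LYMP1-003 cells (2500/well) were treated with compounds for 16 hr at 37 C in complete medium. Dead-cell protease release was read by bis-AAF-R110 fluorescence (Ex/Em 485/520). AC50 came from Hill fits, normalized to DMSO and 15 uM tetraoctylammonium bromide.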

[12] = MultiTox-Fluor Cytotoxicity Assay - LYMP1-003 - Live Cells (AID 962);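 note: cells exposed to compound for 16 hours at 37 °C; cytotoxic hits lower the live-cell protease signal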
Outline: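 Human lymphoblastoid line LYMP1-003 in complete culture medium, treated 16 hr with titrated compounds. Viable cells quantified via cell-permeant GF-AFC substrate fluorescence; AC50 derived by Hill fitting.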

[13] = Cell Viability - LYMP1-003 - Assay at 24 hr (AID 963)
Outline: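 The lymphoblastoid line was treated with titrated compounds for 24 hours, and viable cell number estimated from luciferase-based ATP luminescence.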

[14] = Cell Viability - LYMP1-003 - Assay at 40 hr (AID 964); note: series mostly up to about 92 µM; nearly all actives have a fitted effect of over 60% in size
Outline: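 Acute toxicity is scored as a concentration-dependent loss of intracellular ATP in LYMP1-003 cells (2500/well, complete medium) after 40 hr at 37 C, measured by CellTiter-Glo luminescence; AC50 values derive from standard Hill modelling.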

[15] = Cell Viability - LYMP2-003 (AID 965);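 note: cells exposed to compounds for 24 h before reading; nearly all actives have a fitted effect of over 50% in size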
Outline: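 Seed 2500 lymphoblastoid cells/well; incubate 5 hr, 37 C; add compounds; incubate 24 hr, 37 C; add CellTiter-Glo, 30 min RT; read luminescence. AC50 from Hill fit.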

[16] = Cell Viability - LYMP2-004 (AID 966); note: nearly all actives have a fitted effect of over 65% in size
Outline: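 Viable-cell number estimated from ATP luminescence (CellTiter-Glo) in 2500 human lymphoblastoid cells/well after 24 hr at 37 C with compound. AC50 fitted to the standard Hill equation.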

[17] = Cell Viability - LYMP2-005 (AID 967);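 note: series mostly up to about 92 µM; cells exposed to compound for 24 h at 37 °C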
Outline: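 Acute cytotoxicity is scored as a concentration-dependent drop in intracellular ATP in human lymphoblastoid LYMP2-005 cells after 24 h compound treatment. ATP is quantified by luciferase luminescence, and AC50 is derived by Hill-equation modelling.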

[18] = Cell Viability - LYMP2-009 (AID 968);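 note: series mostly up to about 92 µM; cells exposed to compound for 24 h at 37 °C; nearly all actives have a fitted effect of over 55% in size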
[19] = Cell Viability - LYMP2-011 (AID 969); note: nearly all actives have a fitted effect of over 60% in size
Outline: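 Cells seeded at 2500 per well rest 5 hr before compound addition, then incubate 24 hr at 37 C. CellTiter-Glo reagent is added for 30 min at room temperature before luminescence detection.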

[20] = Cell Viability - LYMP2-013 (AID 970);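 note: series mostly up to about 92 µM; cells exposed to compound for 24 h at 37 °C; nearly all actives have a fitted effect of over 55% in size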
Outline: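 In complete culture medium, human lymphoblastoid cells were dosed for 24 hr at 37 C, with tetraoctylammonium bromide (6.4pM to 92 uM) as positive control. Viability reflects luciferase-based ATP signal; AC50 derived from concentration-response curves.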

[21] = Cell Viability - LYMP2-015 (AID 971); note: nearly all actives have a fitted effect of over 55% in size
Outline: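 AC50 values reflect Hill-model fits of ATP-based luminescence (CellTiter-Glo) from a human lymphoblastoid line, 2500 cells/well, treated 24 hr at 37 C.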

Measured: Potency

CCc1ccc(C(c2ccc(CC)cc2)C(Cl)Cl)cc1
inactive: [1] | [2] | [3] | [4] | [5] | [6] | [7] | [8] | [9] | [10] | [11] | [12] | [13] | [14] | [15] | [16] | [17] | [18] | [19] | [20] | [21]
